# According to the supplement of paper PMC8975748:
# Counter-ions that a name gives are not always drawn. ± gives the standard deviation of the averaged measurements.
# Test system: Saccharomyces cerevisiae BY4741 SeMeCo community
# Assay: mean cell size (pixel area) (pixels); higher = larger cells
# Conditions: 10 µM; 24 h; SM minimal medium
# How it was run: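 Harmony analysis of automated confocal images of paraformaldehyde-fixed yeast gave the mean cell pixel area per well. The yeast was a Saccharomyces cerevisiae BY4741 community carrying four plasmids, each with a fluorescent marker and each complementing one auxotrophy, incubated for 24 h in SM medium containing drug at a final 10 µM in 384-well plates. Results are averaged over 3 replicates. Same SeMeCo high-content imaging drug screen: Selleck FDA-approved drugs at 10 µM, 24 h in SM medium, 384-well plates, 3 replicates.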
row,SMILES,mean cell size
1,C[C@@H]1NC(=O)[C@@H](N)CNC(=O)[C@H](C2CCNC(=N)N2)NC(=O)/C(=C/NC(N)=O)NC(=O)[C@H](CNC(=O)CC(N)CCCN)NC1=O.N=C1NCC[C@H]([C@@H]2NC(=O)/C(=C/NC(N)=O)NC(=O)[C@H](CNC(=O)C[C@@H](N)CCCN)NC(=O)[C@H](CO)NC(=O)[C@@H](N)CNC2=O)N1 [Capreomycin Sulfate],12.1 ± 0.22
2,CN(C)CCC=C1c2ccccc2C(C)(C)c2ccccc21 [Melitracen hydrochloride],12 ± 0.24
3,Oc1cccc(O)c1 [Resorcinol],12.4 ± 0.22
4,CN(C)[C@@H]1C(O)=C(C(N)=O)C(=O)[C@@]2(O)C(O)=C3C(=O)c4c(O)ccc(Cl)c4[C@@H](O)[C@H]3C[C@@H]12 [Demeclocycline HCl],12.5 ± 0.32
5,CC(=O)O[C@H]1C[C@@]2(C)[C@@H](C[C@@H](O)[C@H]3[C@@]4(C)CC[C@@H](O)[C@@H](C)[C@@H]4CC[C@@]32C)/C1=C(\CCC=C(C)C)C(=O)O [Fusidine],12.41 ± 0.032
6,CC[C@H]1OC(=O)C[C@@H](O)[C@H](C)[C@@H](O[C@@H]2O[C@H](C)[C@@H](O[C@H]3C[C@@](C)(O)[C@@H](O)[C@H](C)O3)[C@H](N(C)C)[C@H]2O)[C@@H](CC=O)C[C@@H](C)C(=O)/C=C/C(C)=C/[C@@H]1CO[C@@H]1O[C@H](C)[C@@H](O)[C@@H](OC)[C@H]1OC [Tylosin tartrate],12.45 ± 0.055
7,C[C@H]1c2cccc(O)c2C(=O)C2=C(O)[C@]3(O)C(=O)C(C(N)=O)=C(O)[C@@H](N(C)C)[C@@H]3[C@@H](O)[C@@H]21 [Doxycycline],12.1 ± 0.32
8,C[C@H]1c2cccc(O)c2C(=O)C2=C(O)[C@]3(O)C(=O)C(C(N)=O)=C(O)[C@@H](N(C)C)[C@@H]3[C@@H](O)[C@@H]21 [Doxycycline monohydrate],12.2 ± 0.19
9,COc1ccc2c(c1)C(=O)N(CCc1ccc(S(=O)(=O)NC(=O)NC3CCCCC3)cc1)C(=O)C2(C)C [Gliquidone],12.5 ± 0.12
10,CN(C)[C@@H]1C(O)=C(C(N)=O)C(=O)[C@@]2(O)C(O)=C3C(=O)c4c(O)cccc4[C@@](C)(O)[C@H]3[C@H](O)[C@@H]12 [Oxytetracycline Dihydrate],12.6 ± 0.18
11,CC(=O)OCC1=C(C(=O)O)N2C(=O)[C@@H](NC(=O)CSC(=NC(C)C)NC(C)C)[C@H]2SC1 [Cefathiamidine],12.3 ± 0.14
12,C[C@]1(COc2ccc(N3CCC(Oc4ccc(OC(F)(F)F)cc4)CC3)cc2)Cn2cc([N+](=O)[O-])nc2O1 [Delamanid],12.1 ± 0.19
13,NC[C@H]1O[C@H](O[C@H]2[C@H](O)[C@@H](O[C@H]3O[C@H](CO)[C@@H](O)[C@H](N)[C@H]3O)[C@H](N)C[C@@H]2N)[C@H](O)[C@@H](O)[C@@H]1O [Kanamycin sulfate],11.9 ± 0.26
14,Cn1nnnc1SCC1=C(C(=O)O)N2C(=O)[C@@H](NC(=O)[C@H](OC=O)c3ccccc3)[C@H]2SC1 [Cefamandole nafate],12.6 ± 0.23
15,CN(C)[C@@H]1C(O)=C(C(N)=O)C(=O)[C@@]2(O)C(O)=C3C(=O)c4c(O)cccc4[C@@](C)(O)[C@H]3[C@H](O)[C@@H]12 [Oxytetracycline (Terramycin)],12.87 ± 0.067
16,CO[C@@H]1[C@@H](O[C@@H]2O[C@H](C)[C@@H](O[C@H]3C[C@@](C)(O)[C@@H](OC(=O)CC(C)C)[C@H](C)O3)[C@H](N(C)C)[C@H]2O)[C@@H](CC=O)C[C@@H](C)[C@@H](O)/C=C/C=C/C[C@@H](C)OC(=O)C[C@H]1O [Kitasamycin],12.32 ± 0.037
17,Cc1c(OCC(F)(F)F)ccnc1C[S@@+]([O-])c1nc2ccccc2[nH]1 [Dexlansoprazole],12.3 ± 0.13
18,CC(C)(C)[C@H]1CC[C@H](CC2=C(O)C(=O)c3ccccc3C2=O)CC1 [Buparvaquone],12.1 ± 0.18
19,CCC(=O)O[C@@H]1CC(=O)O[C@H](C)C/C=C/C=C/[C@H](O)[C@H](C)C[C@H](CC=O)[C@H](O[C@@H]2O[C@H](C)[C@@H](O[C@H]3C[C@@](C)(O)[C@@H](OC(=O)CC)[C@H](C)O3)[C@H](N(C)C)[C@H]2O)[C@H]1OC [Midecamycin],12.33 ± 0.1
20,CCOc1ccc2nc3cc(N)ccc3c(N)c2c1 [Ethacridine lactate monohydrate],12.86 ± 0.11
21,Cc1c(C)c2c(c(C)c1O)CC[C@@](C)(CCC[C@H](C)CCC[C@H](C)CCCC(C)C)O2 [Vitamin E],12.2 ± 0.22
